Data as given in PubChem BioAssay.
A number with no mark means an inactive call. For part of these data: Measured potencies and affinities stand elsewhere. Active and inactive are the calls of the source. Unless noted, the rule behind the calls is not given here.

Experiments:
[1] = antimalarial activity against Dd2 strain (AID 2302;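 active = growth inhibition above 50% at the single 2 µM test dose, taken to imply half-maximal potency below 2 µM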;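 note: 0% = DMSO untreated growth and 100% = chloroquine plus artemisinin killed control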); conditions: P. falciparum Dd2 in RBCs, LDH growth readout, 72 h; at 2 µM; hits give high values
[2] = HepG2 cytotoxicity, primary screen, cytotoxicity control for P. falciparum antimalarial project, cell-based, ATP luminescence (AID 2303;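 active = inhibition above 50%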;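 note: 0% = DMSO wells and 100% = digitonin-killed cells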); conditions: HepG2 viability, 24-48 h, at 10 µM, hits give high values
[3] = biological target: L-lactate dehydrogenase (Plasmodium falciparum (isolate CDC / Honduras)) (UniProt Q27743); test: PfLDH activity inhibition – cell lysate, 3D7 strain, counter-screen for P. falciparum growth inhibition project (AID 2304);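 note: 0% = vehicle and 100% = reference inhibitor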; conditions: P. falciparum 3D7 crude extract, LDH APAD/NBT absorbance; at 2 µM; hits give high values
[4] = inhibition of 3D7 malaria parasite growth – strain 3D7 (AID 2306);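 note: 0% = DMSO wells and 100% = chloroquine plus artemisinin control wells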; conditions: P. falciparum 3D7 erythrocytic growth, LDH absorbance, 72 h; at 2 µM; hits give high values
[5] = biological target: Calcium-dependent protein kinase 1 (Plasmodium falciparum (isolate 3D7)) (UniProt P62344); test: PfCDPK1 kinase inhibitors, biochemical, TCAMS library (AID 1159585; cut-off not given, nearly all actives have IC50 up to about 0.98 µM;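 note: inhibitors leave more ATP so luminescence rises with inhibition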); conditions: recombinant PfCDPK1, Kinase-Glo ATP depletion luminescence
[6] = biological target: Plasmodium falciparum protein kinase 6 (PK6, PF3D7_1337100) (UniProt Q8IDW1); test: PfPK6 kinase inhibitors, biochemical, TCAMS library (AID 1159586); conditions: recombinant PfPK6, Kinase-Glo ATP depletion luminescence
[7] = biological target: Protein kinase 7 (PK7), Plasmodium falciparum 3D7 (PF3D7_0213400) (UniProt Q7YTF7); test: inhibition of Plasmodium PK7 catalytic activity – biochemical, TCAMS antimalarial set, Kinase-Glo luminescence (AID 1159587); conditions: recombinant PfPK7, Kinase-Glo ATP depletion luminescence
[8] = biological target: Calcium-dependent protein kinase 4 (Plasmodium falciparum (isolate 3D7)) (UniProt Q8IBS5); test: PfCDPK4 kinase inhibitors, biochemical, TCAMS library (AID 1159588; cut-off not given, nearly all actives have IC50 up to about 0.91 µM); conditions: recombinant PfCDPK4, Kinase-Glo ATP depletion luminescence
Chain of Calcium-dependent protein kinase 4 (Plasmodium falciparum (isolate 3D7)) (Q8IBS5 whole entry, looked up): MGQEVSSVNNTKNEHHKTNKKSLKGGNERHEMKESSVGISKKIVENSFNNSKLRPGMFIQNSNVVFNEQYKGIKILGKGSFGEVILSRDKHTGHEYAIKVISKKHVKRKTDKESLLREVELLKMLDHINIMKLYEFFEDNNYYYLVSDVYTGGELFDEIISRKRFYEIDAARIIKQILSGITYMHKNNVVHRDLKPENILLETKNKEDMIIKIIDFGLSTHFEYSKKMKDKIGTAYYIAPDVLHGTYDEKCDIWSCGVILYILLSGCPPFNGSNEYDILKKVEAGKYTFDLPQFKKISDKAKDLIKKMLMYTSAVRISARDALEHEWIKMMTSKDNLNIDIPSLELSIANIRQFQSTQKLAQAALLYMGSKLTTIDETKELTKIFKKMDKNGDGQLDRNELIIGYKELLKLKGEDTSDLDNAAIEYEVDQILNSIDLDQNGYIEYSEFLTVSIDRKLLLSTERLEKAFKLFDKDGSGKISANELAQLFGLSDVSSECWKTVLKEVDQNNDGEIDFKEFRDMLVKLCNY

Chain of Protein kinase 7 (PK7), Plasmodium falciparum 3D7 (PF3D7_0213400) (Q7YTF7 1-343): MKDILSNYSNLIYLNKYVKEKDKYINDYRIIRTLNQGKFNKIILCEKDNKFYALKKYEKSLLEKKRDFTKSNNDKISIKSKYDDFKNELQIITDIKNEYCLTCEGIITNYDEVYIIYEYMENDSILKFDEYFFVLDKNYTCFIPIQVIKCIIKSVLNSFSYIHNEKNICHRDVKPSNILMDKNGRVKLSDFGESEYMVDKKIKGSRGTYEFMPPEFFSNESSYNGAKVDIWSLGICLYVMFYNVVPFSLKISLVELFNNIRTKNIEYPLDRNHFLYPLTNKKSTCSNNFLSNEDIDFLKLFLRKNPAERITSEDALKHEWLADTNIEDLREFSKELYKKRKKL
Chain of Calcium-dependent protein kinase 1 (Plasmodium falciparum (isolate 3D7)) (P62344 whole entry, looked up): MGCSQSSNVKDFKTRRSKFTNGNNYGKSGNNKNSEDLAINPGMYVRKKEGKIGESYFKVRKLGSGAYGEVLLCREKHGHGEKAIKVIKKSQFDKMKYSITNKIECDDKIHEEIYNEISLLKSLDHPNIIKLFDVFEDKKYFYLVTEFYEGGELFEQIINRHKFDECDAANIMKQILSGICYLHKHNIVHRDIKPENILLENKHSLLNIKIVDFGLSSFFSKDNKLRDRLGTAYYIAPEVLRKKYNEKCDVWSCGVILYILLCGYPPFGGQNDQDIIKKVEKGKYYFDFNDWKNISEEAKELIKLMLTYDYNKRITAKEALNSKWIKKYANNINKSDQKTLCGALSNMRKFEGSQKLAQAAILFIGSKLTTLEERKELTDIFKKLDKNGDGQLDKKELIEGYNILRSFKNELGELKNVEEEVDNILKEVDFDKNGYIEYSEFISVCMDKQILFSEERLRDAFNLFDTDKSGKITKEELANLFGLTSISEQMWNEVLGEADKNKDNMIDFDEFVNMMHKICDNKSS
Chain of Plasmodium falciparum protein kinase 6 (PK6, PF3D7_1337100) (Q8IDW1 1-305): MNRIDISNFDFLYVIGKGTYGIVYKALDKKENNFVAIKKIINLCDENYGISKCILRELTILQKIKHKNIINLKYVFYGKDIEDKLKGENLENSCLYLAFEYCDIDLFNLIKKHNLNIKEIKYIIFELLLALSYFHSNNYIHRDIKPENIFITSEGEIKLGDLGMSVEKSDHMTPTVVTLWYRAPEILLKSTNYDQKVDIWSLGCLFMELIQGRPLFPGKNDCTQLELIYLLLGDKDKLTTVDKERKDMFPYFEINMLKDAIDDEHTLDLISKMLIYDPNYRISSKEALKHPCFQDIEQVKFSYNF
Chain of L-lactate dehydrogenase (Plasmodium falciparum (isolate CDC / Honduras)) (Q27743 whole entry, looked up): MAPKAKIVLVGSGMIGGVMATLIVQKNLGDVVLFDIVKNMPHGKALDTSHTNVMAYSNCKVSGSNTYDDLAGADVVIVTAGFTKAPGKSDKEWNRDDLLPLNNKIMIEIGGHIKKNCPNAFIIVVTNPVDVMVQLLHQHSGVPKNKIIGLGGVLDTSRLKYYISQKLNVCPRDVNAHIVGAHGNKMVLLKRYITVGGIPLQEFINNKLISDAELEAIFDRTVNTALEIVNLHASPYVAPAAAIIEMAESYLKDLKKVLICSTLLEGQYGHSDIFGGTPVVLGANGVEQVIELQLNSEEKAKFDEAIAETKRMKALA

| Structure (SMILES) | growth inhibition [1] | inhibition [2] | inhibition [3] | growth inhibition [4] | outcome [5] | outcome [6] | outcome [7] | outcome [8] |
| --- | --- | --- | --- | --- | --- | --- | --- | --- |
| O=C(NCCCCN1CCN(c2cccc3c2CCCC3)CC1)c1ccc(NC(=O)c2ccc(Cl)cc2)cc1 | 85% (active) | 35% | 3% | 101% (active) | inactive | inactive | inactive | inactive |
| O=C(Nc1cccc(F)c1)c1ccc(C(=O)NC2CCN(CC3CCCCC3)C2)cc1 (configuration not stated) | 15% | 16% | -3% | 96% (active) | inactive | inactive | inactive | inactive |
| Nc1cc(-c2ccc3ccccc3c2)nc2ccccc12 | 52% (active) | 19% | -2% | 99% (active) | inactive | inactive | inactive | inactive |
| O=C(Nc1cccc(Cl)c1Cl)N[C@H]1CCN(CCCCCNC(=O)[C@@H]2C[C@H]2c2ccc(Cl)c(Cl)c2)C1 | -7% | 40% | -2% | 87% (active) | inactive | inactive | inactive | inactive |
| CC(C)CNCc1cccc(-c2cccc(CNc3ccc4ncccc4c3)c2)c1 | 28% | 23% | 6% | 92% (active) | inactive | inactive | inactive | inactive |
| N#CC(c1ccc(F)cc1)c1ccc2c(C(F)(F)F)cc(C(F)(F)F)nc2n1 (configuration not stated) | 89% (active) | 9% | 2% | 97% (active) | inactive | inactive | inactive | inactive |
| CC12CCC(C(=O)N(CC(O)Cn3c4ccc(Cl)cc4c4cc(Cl)ccc43)C1=O)C2(C)C (configuration not stated) | 99% (active) | -1% | -5% | 100% (active) | inactive | inactive | inactive | inactive |
| CC(C)CC(C)NC(=O)C1Cc2c([nH]c3ccc(F)cc23)C2(CCN(Cc3ccccc3)CC2)N1 (configuration not stated) | 49% | 18% | 7% | 97% (active) | inactive | inactive | inactive | inactive |
| CS(=O)(=O)c1ccccc1CNC(=O)c1ccc(-c2ccc(-c3nc4ccc(C(F)(F)F)cc4[nH]3)s2)cc1 | 76% (active) | 90% (active) | 9% | 96% (active) | inactive | inactive | inactive | inactive |
| CN1CCc2cc(CN3C[C@]4(C)C[C@H]3CC(C)(C)C4)c(O)cc2C(c2ccccc2)C1 (some centres not stated) | 88% (active) | -4% | -3% | 98% (active) | inactive | inactive | inactive | inactive |
| CC(C)(C)CCN1CCC(NC(=O)c2ccc(-c3cccc(C(F)(F)F)c3)s2)CC1 | 88% (active) | 95% (active) | -2% | 93% (active) | inactive | inactive | inactive | inactive |
| COCCOC(=O)C(=O)c1c(-c2ccccc2)c(-c2ccc(OC)c(OC)c2)c2c3cc(OC)c(OC)cc3ccn12 | 100% (active) | 4% | -2% | 101% (active) | inactive | inactive | inactive | inactive |
| COc1ccc(CN2CCC(CN3CC4(OC3=O)c3ccccc3-c3ccccc34)C2)c(O)c1 (configuration not stated) | 79% (active) | 22% | -7% | 101% (active) | inactive | inactive | inactive | inactive |
| CC(=O)Nc1ccc(C(=O)Nc2cccc(-c3ccc(-c4nc5ccc(F)cc5[nH]4)cc3)c2)cn1 | 99% (active) | 10% | -6% | 99% (active) | inactive | inactive | inactive | inactive |
| CN1CCCN(Cc2cccc(-c3ccc(CNC(=O)c4cccc(Cl)c4)c(F)c3)c2)CC1 | 38% | 56% (active) | -2% | 96% (active) | inactive | inactive | inactive | inactive |
| O=C1COc2ccccc2N1C/C=C(\CN1CCC(c2ccccc2)CC1)c1cc(Cl)cc(Cl)c1 | 72% (active) | 14% | -4% | 91% (active) | inactive | inactive | inactive | inactive |
| N#Cc1ccc(C(=O)NC2CCN(CCCCCNC(=O)/C=C/c3ccc(Cl)c(Cl)c3)CC2)cc1 | 1% | 13% | -4% | 98% (active) | inactive | inactive | inactive | inactive |
| CC(=O)N1CCN(c2ccc(NC(=O)c3oc(-c4ccccc4)nc3C(F)(F)F)cn2)CC1 | 93% (active) | -6% | -2% | 92% (active) | inactive | inactive | inactive | inactive |
| COc1ccc2cc(-c3nc(-c4c(Cl)cccc4Cl)[nH]c3-c3ccnc(NCCC4CCCN4C)c3)ccc2c1 (configuration not stated) | 82% (active) | 11% | 2% | 100% (active) | inactive | inactive | inactive | inactive |
| Cc1ccc(S(=O)(=O)/N=C(\N)NC(N)=O)cc1 | 2% | 26% | 1% | 94% (active) | inactive | inactive | inactive | inactive |

| Structure (SMILES) | growth inhibition [1] | inhibition [2] | inhibition [3] | growth inhibition [4] | outcome [5] | outcome [6] | outcome [7] | outcome [8] |
| --- | --- | --- | --- | --- | --- | --- | --- | --- |
| CC(C)(C)c1nn(-c2ccccc2)c2[nH]c(=O)c(CNCc3ccccc3)cc12 | 91% (active) | 5% | 2% | 90% (active) | inactive | inactive | inactive | inactive |
| CC(C)CN1CCCN(Cc2cccc(NC(=O)c3ccc(Cl)c(Cl)c3)c2)CC1 | 9% | 10% | 0% | 91% (active) | inactive | inactive | inactive | inactive |
| CN(C)CCOc1ccc(NC(=O)NC(C)(C)c2nc(-c3ccc(Cl)c(O)c3)c(-c3ccncc3)[nH]2)cc1 | 98% (active) | 22% | 5% | 98% (active) | inactive | inactive | inactive | inactive |
| Cc1ccc2c(NN=Cc3ccccc3[N+](=O)[O-])cc(C)nc2c1 | 100% (active) | 13% | 4% | 102% (active) | inactive | inactive | inactive | inactive |
| CN1CCC(NCc2ccc(-c3ccc(S(=O)(=O)NCc4ccccc4)s3)cc2)CC1 | 95% (active) | 77% (active) | -3% | 99% (active) | inactive | inactive | inactive | inactive |
| CCc1cc2c(cc1OCCN(C)C)N(C(=O)Nc1ccc(-c3ccncc3)c(Cl)c1)CC2 | 7% | 18% | -1% | 95% (active) | inactive | inactive | inactive | inactive |
| COc1ccc2nccc([C@@H](O)CN3CCC(NC(=O)/C=C/c4ccc5ccccc5n4)CC3)c2c1 | 9% | 12% | 1% | 91% (active) | inactive | inactive | inactive | inactive |
| CCOC(=O)c1[nH]c(-c2ccccc2)nc1-n1nc(C)cc1C | 9% | 7% | 2% | 92% (active) | inactive | inactive | inactive | inactive |
| Cc1nc(C)c(CC(=O)Nc2ccc(-c3cccc(-c4nc5ccc(C(F)(F)F)cc5[nH]4)c3)cc2)s1 | 4% | 67% (active) | 1% | 86% (active) | inactive | inactive | inactive | inactive |
| Ic1cc(Nc2ncnc3ccsc23)ccc1OCc1ccccc1 | 81% (active) | 22% | 4% | 101% (active) | inactive | inactive | inactive | inactive |
| O=C(Cc1ccc(Cl)cc1)Nc1cc(Cl)ccc1Cn1cnc(N2CCNCC2)cc1=O | 2% | 9% | -4% | 97% (active) | inactive | inactive | inactive | inactive |
| CCCCCCC(C)c1cc(O)c2c(c1)OC(=O)CC2(CC)c1ccccn1 (configuration not stated) | -2% | 15% | -2% | 100% (active) | inactive | inactive | inactive | inactive |
| CSc1cccc(NC(=O)Nc2ccc(I)c(OCCN(C)C)c2)c1 | 19% | 14% | -1% | 97% (active) | inactive | inactive | inactive | inactive |
| Cc1nn(-c2ccccc2)c2nc(-c3ccccc3)cc(C(=O)N3CCOCC3)c12 | 67% (active) | 6% | 6% | 93% (active) | inactive | inactive | inactive | inactive |
| N#Cc1ccc2c(c1)CN(C1CCC(NC(=O)/C=C/c3cc(C(F)(F)F)cc(C(F)(F)F)c3)CC1)CCC2 (configuration not stated) | 4% | 34% | -4% | 95% (active) | inactive | inactive | inactive | inactive |
| Cc1cc(C)c(NC(=O)NC2CCN(CCCCCNC(=O)/C=C/c3ccc(Cl)c(Cl)c3)C2)c(C)c1 (configuration not stated) | 48% | 23% | 1% | 99% (active) | inactive | inactive | inactive | inactive |
| O=C(Nc1cccc(N2CCC(NCc3cnn(-c4cccc(F)c4)c3)CC2)c1)c1ccncc1 | 40% | 50% (active) | 4% | 84% (active) | inactive | inactive | inactive | inactive |
| COc1cc2c(cc1C(F)(F)F)N(C(=O)Nc1cc(-c3ccncc3)cc(-c3cccnc3)c1)CC2 | 50% (active) | 64% (active) | 7% | 95% (active) | inactive | inactive | inactive | inactive |
| N#Cc1ccc(N(CCOC(=O)c2ccc(Br)s2)Cc2ccccc2C(F)(F)F)cc1C(F)(F)F | 48% | 8% | 3% | 82% (active) | inactive | inactive | inactive | inactive |
